High-throughput results (PubChem)
Sampled rows, rich in hits. Any-hit rate of the full collection: about 6.7%.
Pf Dd2 growth – blocks growth of Plasmodium falciparum Dd2 parasites | hit rate 2.3% among 94,000 | activity change, % at 10 µM | P. falciparum Dd2 growth, SYBR Green, 72 h; active compounds read low; in the data active = activity change below about -80%; inconclusive = no clear call, values can overlap the other calls
T cruzi growth-1 – T. cruzi proliferation inhibition | T. cruzi beta-gal in NIH3T3, GalScreen luminescence, 90 h | inhibition, % at 8.34 µM | hit rate 5.9% among 77,000;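 active = mean inhibition above about 93%, with at least 55% of replicates each passing it, limit read from the data, passing the limit was not always enough; inconclusive = only one of those two conditions holds; inactive = neither condition holds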
C diff growth – C. difficile growth inhibition | Clostridium difficile clinical isolate growth, OD600, 24 h; active compounds read low | growth activity, negative = inhibition, % at 16 µg/mL (by protocol) | hit rate 0.25% among 86,000;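 active = mean growth activity at or below -80% and every replicate also at or below -80%; inconclusive = mean at or below -80% but some replicate above -80%; inactive = mean growth activity above -80%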;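 note: 0% = DMSO wells and -100% = levofloxacin 16 µg/mL wells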
T cruzi growth-2 – blocks T. cruzi growth in NIH3T3 host cells; hit rate 72% among 5,600; T. cruzi beta-gal in NIH3T3, GalScreen luminescence, 90 h; shares compounds with T cruzi growth-1; AID 651739; inhibition, % at 8.35 µM;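 active = mean replicate inhibition above about 95% and at least 55% of replicates individually reaching it, limit read from the data; inconclusive = only one of the two criteria is met; inactive = neither criterion is met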
T cruzi growth-3 – blocks T. cruzi growth in NIH3T3 host cells; shares compounds with T cruzi growth-1; hit rate 21% among 5,600; inhibition, % at 2.09 µM; T. cruzi beta-gal in NIH3T3, GalScreen luminescence, 90 h;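 active = mean inhibition above about 95%, with at least 55% of replicates also reaching it, limit read from the data; inconclusive = meets just one of the two conditions; inactive = meets neither condition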;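 note: plate controls were neutral control median for no effect and positive control median for full effect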
3T3 cytotox – NIH/3T3 (mouse) viability loss | shares compounds with T cruzi growth-1 | NIH/3T3 viability, CellTiter-Glo ATP luminescence, 90 h | cytotoxicity (signal decrease), % at 8.35 µM | hit rate 14% among 5,600 | AID 651742;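 active = mean signal decrease across replicates above about 35% based on untreated-well scatter, with enough replicates individually passing, limit read from the data; inconclusive = no rule stated though some were filed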;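 note: 0% = median of neutral control wells and 100% = median of positive control wells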
NIH3T3 tox 2 – cytotoxicity in mouse NIH/3T3 fibroblasts; shares compounds with T cruzi growth-1; NIH/3T3 viability, CellTiter-Glo ATP luminescence, 90 h; inhibition, % at 24.9 µM; hit rate 56% among 5,600; AID 651744;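 active = mean loss of cell viability signal at or above a set limit, and enough replicates individually reaching it; inconclusive = meets only the mean limit or only the replicate share; inactive = meets neither condition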;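 note: 0% = median of neutral control wells and 100% = median of positive control wells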
Active calls of the source: *; ? = inconclusive; . = no result given; + = active, no number.

SMILES	Pf Dd2 growth	T cruzi growth-1	C diff growth	T cruzi growth-2	T cruzi growth-3	3T3 cytotox	NIH3T3 tox 2
COc1ccccc1NC(=O)N1CCCCN2[C@H](CO)[C@@H](c3ccc(-c4ccccc4)cc3)[C@@H]2C1	-55	107*	30	108*	116*	24	105*
C[C@@H]1CN([C@@H](C)CO)C(=O)CCCn2cc(nn2)CO[C@@H]1CN(C)C(=O)c1ccc(N2CCN(C)CC2)cc1	-16	9	0	.	.	.	.
N#Cc1cccc(-c2ccc([C@@H]3[C@H](CO)N4CCCCN(S(=O)(=O)c5ccccc5)C[C@@H]34)cc2)c1	-38	32	5	.	.	.	.
OC[C@@H]1[C@@H](c2ccccc2)C2(CN(CCC(F)(F)F)C2)N1Cc1cccnc1	1	.	-1	.	.	.	.
COc1ccc(S(=O)(=O)Nc2cccc3c2O[C@H](CN(C)Cc2ccc(Cl)c(Cl)c2)[C@H](C)CN([C@H](C)CO)C3=O)cc1	27	-12	.	.	.	.	.
N#C[C@H]1[C@@H](c2ccc(C#CC3(O)CCCC3)cc2)[C@H](CO)N1C(=O)C1CC1	-28	100*	14	104*	94	8	56*
CC=Cc1ccc2n(c1=O)C[C@H]1[C@H](CO)[C@@H](C(=O)NCCC)[C@@H]2N1Cc1nccs1 (mixture of isomers)	0	46	-1	.	.	.	.
CCCNC(=O)N1[C@@H]2c3ccc(-c4ccc(F)cc4)c(=O)n3C[C@@H]2[C@@H](CO)[C@@H]1C(=O)N1CCCCC1	.	102*	-2	0	0	-14	21
COc1ccc(S(=O)(=O)N(C)C[C@@H]2Oc3c(NC(=O)Nc4ccccc4)cccc3C(=O)N([C@H](C)CO)C[C@@H]2C)cc1	-8	19	.	.	.	.	.
O=C(C[C@@H]1C=C[C@@H](NC(=O)C2CCOCC2)[C@H](CO)O1)NCc1ccccc1Cl	-1	.	-4	.	.	.	.
C[C@@H]1CN([C@@H](C)CO)C(=O)c2cccc(NC(=O)c3nc4ccccc4s3)c2O[C@@H]1CN(C)Cc1ccccc1	-39	88	2	.	.	.	.
CN1CCN(C(=O)C[C@H]2CC[C@@H]3[C@H](COC[C@@H](O)CN3C(=O)C3CC3)O2)CC1	0	-15	-2	.	.	.	.
C[C@@H]1CCCCO[C@@H](CN(C)C(=O)Nc2ccc3c(c2)OCO3)[C@H](C)CN([C@@H](C)CO)C(=O)c2cc(NC(=O)C3CCCCC3)ccc2O1	-25	16	0	.	.	.	.
O=C(C[C@H]1C[C@@H]2c3cc(NC(=O)Nc4ccc(F)cc4)ccc3O[C@@H]2[C@@H](CO)O1)NCC(F)(F)F	-53	-10	3	.	.	.	.
CN1C(=O)c2cc(NC(=O)c3ccc(Cl)cc3)ccc2OC[C@H]2O[C@H](CC(=O)NCc3cccc(F)c3)CC[C@@H]21	-17	43	12	.	.	.	.
CN1CCN(C(=O)[C@H]2[C@H](CO)[C@H]3Cn4c(cccc4=O)[C@@H]2N3Cc2ccncc2)CC1	.	+	-6	-17	-2	-3	-14
C[C@@H]1CN([C@@H](C)CO)C(=O)Cc2cc(NS(=O)(=O)c3cn(C)cn3)ccc2O[C@@H]1CN(C)C(=O)Nc1ccc(F)cc1	14	-4	-2	.	.	.	.
C[C@H](CO)N1C[C@H](C)[C@H](CN(C)C(=O)c2cccc(F)c2)Oc2cc(C#CC3CCCC3)ccc2S1(=O)=O	-65	123*	.	103*	78	5	103*
O=C(CN1CCOCC1)N1CC[C@@H]2[C@@H](CO)Nc3ccc(-c4ccccc4F)cc3[C@@H]21	-4	50	-6	.	.	.	.
C[C@H]1CCCCO[C@H](CN(C)S(=O)(=O)c2ccc(Cl)cc2)[C@@H](C)CN([C@@H](C)CO)C(=O)c2cc(NS(=O)(=O)c3cccs3)ccc2O1	.	114*	0	104*	62	8	-19
COc1cccc(S(=O)(=O)N2CCCCN3[C@@H](CO)[C@H](c4ccc(-c5cccnc5)cc4)[C@@H]3C2)c1	4	107*	-8	100*	43	?	38*
C[C@@H]1CN([C@@H](C)CO)S(=O)(=O)c2ccc(C#C[C@@H](C)O)cc2O[C@H]1CN(C)C(=O)Nc1ccccc1	-68	61	3	.	.	.	.
C[C@H](CO)N1C[C@H](C)[C@H](CN(C)C(=O)Nc2ccnc(N3CCOCC3)c2)OCc2ccccc2-c2c(n(C)c3ccccc23)C1=O	-56	.	-14	.	.	.	.
O=C(c1ccccc1F)N1CC(=O)N2[C@@H](CO)[C@@H](c3ccc(-c4cccnc4)cc3)[C@@H]2C1	-4	.	-6	.	.	.	.
O=C(c1ccc(F)cc1)N1CC[C@@H]2[C@@H](CO)Nc3ccc(-c4ccccc4F)cc3[C@@H]21	-51	110*	4	104*	85	27	71*
SMILES	Pf Dd2 growth	T cruzi growth-1	C diff growth	T cruzi growth-2	T cruzi growth-3	3T3 cytotox	NIH3T3 tox 2
CCC(=O)N1C[C@H](C)[C@@H](OC)CN(C)C(=O)c2cc(NS(=O)(=O)CC)ccc2OC[C@H]1C	-1	-18	.	.	.	.	.
C[C@H](CO)N1C[C@H](C)[C@H](CN(C)S(=O)(=O)c2ccc(Cl)cc2)OCCCC[C@H](C)Oc2ccc(N(C)C)cc2C1=O	-58	100*	0	110*	47	3	12
C[C@H](O)C#Cc1ccc([C@@H]2[C@H]3CN(C(=O)Nc4ccccc4)CCCCN3[C@H]2CO)cc1	-69	49	0	.	.	.	.
COc1ccccc1NC(=O)N1CCCCN2[C@H](CO)[C@@H](c3ccc(C#Cc4ccccc4)cc3)[C@@H]2C1	-24	49	1	.	.	.	.
C[C@@H]1CCCCO[C@@H](CN(C)Cc2ccncc2)[C@H](C)CN([C@H](C)CO)C(=O)c2cc(NC(=O)Nc3cccc4ccccc34)ccc2O1	-48	98*	-4	108*	83	-14	22
O=C(C1CCC1)N1CCCCN2[C@H](CO)[C@H](c3ccc(-c4ccncc4)cc3)[C@H]2C1	3	101*	-5	92	82	-14	-13
COc1cccc(S(=O)(=O)N(C)C[C@@H]2OCc3ccccc3-c3c(n(C)c4ccccc34)C(=O)N([C@H](C)CO)C[C@H]2C)c1	-58	63	-4	.	.	.	.
C[C@@H]1CN([C@@H](C)CO)C(=O)c2cc(NC(=O)Cc3cn(C)c4ccccc34)ccc2O[C@H]1CN(C)S(=O)(=O)c1ccccc1	-22	39	6	.	.	.	.
C[C@@H]1CN([C@@H](C)CO)C(=O)c2cc(NC(=O)c3ccncc3)ccc2O[C@@H](C)CCCCO[C@@H]1CN(C)C(=O)Nc1ccc(C(F)(F)F)cc1	-51	.	17	.	.	.	.
C[C@@H]1CN([C@@H](C)CO)C(=O)c2cc(NC(=O)c3ccccc3)ccc2O[C@@H](C)CCCCO[C@@H]1CN(C)S(=O)(=O)c1ccccc1	-62	27	.	.	.	.	.
